Assay outcomes from PubChem BioAssay.
aSyn UTR act: Activators working through SNCA 5'UTR binding (MLPCN); alpha-synuclein 5'UTR reporter, activators screen; activity score, % (tested at 7.5 µM), hits read low; 300,000 tested, 7.1% active; AID 1814; in the data active = activity score below about -60%
Of the large screens only hits and unclear results are named; the others gave an inactive call. The list is a sample of the results.

O=C(NCCCn1ccnc1)c1cc2ccccc2oc1=O	aSyn UTR act -65.0
O=[N+]([O-])/C(C(Cl)=C(Cl)Cl)=C(\Nc1ccc(F)cc1)n1cncn1	aSyn UTR act -102.4
COc1ccc(S(=O)(=O)NCc2ccccn2)cc1NC(=O)c1ccccc1	aSyn UTR act -62
C/C=C/c1ccc(OCCn2nnc3ccccc32)c(OC)c1	aSyn UTR act -115
CC(=O)c1sc(NC(=O)c2ccc(C)c(C)c2)nc1C	aSyn UTR act -86
Cc1nc2ccc(NC(=O)c3ccc(Cl)s3)cc2s1	aSyn UTR act -238
COc1ccc(Nc2nc(CC(C)=O)ns2)cc1	aSyn UTR act -109
COc1ccc2c(c1)CCc1c(C(=O)N3CCCc4ccccc43)noc1-2	aSyn UTR act -66
CN(C)C(=O)c1ccc(-c2cc(C(F)(F)F)nn2C)s1	aSyn UTR act -151.9
Fc1ccc(-c2csc(Nc3ccccn3)n2)c(F)c1	aSyn UTR act -102
CCN(CC)c1ccc(/C=N/N=C(N)N)c(O)c1	none
C/C(=N\NC(=O)c1c([N+](=O)[O-])c(C)nn1C)c1ccc(NC(=O)c2ccc(C)o2)cc1	aSyn UTR act -104.2
CC1(C)CNc2cc(N)ccc2S1	aSyn UTR act -74
CCOC(=O)c1c(C)[nH]c(N=Nc2ccc(C)cc2)c1C	aSyn UTR act -271
O=C(N/N=C/c1ccc(C(F)(F)F)cc1)c1ccc(O)cc1	aSyn UTR act -85.1
CC(NC(=O)CCc1nnc(-c2ccc(-c3ccccc3)cc2)o1)c1nccs1 (stereo not drawn)	none
Cc1cc2ccccc2n1CCNC(=O)c1ccc(Br)o1	aSyn UTR act -77.6
CCCCOC(=O)c1ccc(-c2ccc(/C=N/NC(=S)NCC)o2)cc1	aSyn UTR act -89
O=C(CSc1nnnn1-c1ccccc1)c1ccco1	aSyn UTR act -62.6
CCN(CC)c1ccc(NC(=S)NC(=O)C2CCC2)cc1	aSyn UTR act -63.6
COc1ccccc1Nc1ncnc2c1cnn2-c1cccc(C)c1	aSyn UTR act -84
COc1cccc(NC(=O)C(=O)N/N=C(\C)CC(=O)Nc2ccc(NC(C)=O)cc2)c1	aSyn UTR act -195.9
COc1ccc(OC)c2c1sc(=NC(=O)C1COc3ccccc3O1)n2C (stereo not drawn)	aSyn UTR act -128.4
Cc1ccc(-n2c(C)nn(CCOc3ccccc3)c2=O)cc1	aSyn UTR act -104
CCCCOC(=O)Nc1ccc(N(C)C)cc1	aSyn UTR act -162
COc1ccc(OC)c(NS(=O)(=O)c2ccc(SC)cc2)c1	aSyn UTR act -161
COc1cc2c(cc1NC(=O)Nc1ccccc1)oc1ccccc12	aSyn UTR act -67
COc1ccc(/C(N)=N/OC(=O)c2cccs2)cc1OC	aSyn UTR act -185.8
O=[N+]([O-])c1ccc(NCCOc2ccccc2Cl)nc1	aSyn UTR act -74
COC(=O)Cn1ncc2c(C)n(Cc3ccccc3)c(C)c2c1=O	aSyn UTR act -123
CCOC(=O)Cc1csc(NC(=O)c2c(O)c3ccccc3n(CC(C)C)c2=O)n1	none
CCOc1ccc(C(=O)N2CCc3ccccc32)cc1	aSyn UTR act -104.1
CCOC(=O)/C(C#N)=C/C=C1/C=CC=CN1C	aSyn UTR act -63.0
CSc1nc(-c2ccc(Cl)cc2)nn1S(=O)(=O)c1ccccc1	aSyn UTR act -73.6
O=[N+]([O-])c1ccc(-c2ccc(/C=N/O)o2)cc1	aSyn UTR act -95
C/C(=N\Nc1cccc2cccnc12)c1ccc[nH]1	aSyn UTR act -123
O=[N+]([O-])c1ccc(N=Cc2sc3ccccc3c2O)cc1	aSyn UTR act -68
O=C(NCCc1ccccc1)c1cnc2n(c1=O)CCS2	aSyn UTR act -80
COc1ccc(OCc2cccc(C(=O)O)c2)cc1	none
O=C(Nc1ccc(S(=O)(=O)N2CCOCC2)cc1)c1cc([N+](=O)[O-])ccc1Cl	aSyn UTR act -67
CCOc1ccc(S(=O)(=O)NCc2ccccn2)cc1NC(=O)c1ccccc1F	none
Cc1ccc2nc(-c3ccncc3)[nH]c2c1	aSyn UTR act -120
COc1ccc(C(=O)NCCSC2CCCCC2)cc1	aSyn UTR act -159
CC(C)OC(=O)/C(=C/c1ccc2c(c1)c1ccccc1n2C)NC(=O)c1ccccc1	aSyn UTR act -146
CC(=O)n1nc(-c2ccccc2)cc1-c1ccccc1	aSyn UTR act -133
Cc1cccc(NC2=C(NC(=O)c3ccccc3)C(=O)c3ccccc3C2=O)c1	aSyn UTR act -102
CS(=O)(=O)c1cnc2c(-c3ccc(F)cc3)cnn2c1N	aSyn UTR act -106
COc1ccc(CCn2c(C3CCCCC3)nc3c(c(=O)c4ccccc4n3C)c2=O)cc1	none
CCOC(=O)c1cnc2cc(-c3ccc(Br)cc3)nn2c1C	aSyn UTR act -131.3
Cc1ccc(NC2=CC(=O)C(=O)c3ccccc32)cc1	none
O=C(Nc1ccc2c(c1)OCCO2)c1cccc(Cl)c1Cl	aSyn UTR act -140
Oc1ccccc1C1CC(c2cccs2)=NC(c2ccc(Cl)cc2)N1 (stereo not drawn)	aSyn UTR act -94.0
CCn1cc(Br)c(-c2nc3ccccc3c(=O)n2N)n1	aSyn UTR act -99.5
O=C1NC(c2ccc3c(c2)OCO3)Nc2ccccc21 (stereo not drawn)	aSyn UTR act -179.7
Cc1cccc(NC(=O)Cn2c(/C=C/c3ccccc3)nc3ccccc32)c1	aSyn UTR act -123
O=C(Nc1ccc(C(F)(F)F)cc1)c1ccc2nc[nH]c2c1	aSyn UTR act -78.1
N/C(=N\OC(=O)c1ccc(Cl)c(Cl)c1)c1cccnc1	aSyn UTR act -138.0
CCCc1cc2c(cc1NC(=O)c1ccc(C(C)(C)C)cc1)OCO2	aSyn UTR act -74.3
CCCc1cc(N2CCOCC2)n2ncc(-c3ccccc3)c2n1	aSyn UTR act -67
O=C(Nc1cccc(Cl)c1)c1ccc2ncsc2c1	aSyn UTR act -266
COc1cccc(-c2nc3ccc(C(=O)N4CCCC(O)C4)cc3o2)c1 (stereo not drawn)	aSyn UTR act -91
Cc1cccc(OCCn2nnc3ccccc32)c1C	aSyn UTR act -180
C/C(Cn1nnc([N+](=O)[O-])n1)=N\NC(=O)c1ccccc1	aSyn UTR act -73
CCSc1nnc(NC(=O)C(C)(C)C)s1	aSyn UTR act -107.1
O=C(NNc1cccc(Cl)n1)c1ccc(Cl)cc1Cl	aSyn UTR act -81
COCCn1c(C)cc(C(=O)COC(=O)c2ccc([N+](=O)[O-])o2)c1C	aSyn UTR act -90.2
CCc1ccc(C(=O)Cc2cc3cccc(OC)c3oc2=O)cc1	aSyn UTR act -105
CN(C(=O)c1ccco1)c1nc(-c2ccc(Cl)cc2)cs1	aSyn UTR act -140
CCc1c(C(=O)Nc2ccccc2C(N)=O)csc1C	aSyn UTR act -62
COC(=O)Cc1csc(Nc2ccc(Cl)cc2)n1	aSyn UTR act -67.7
c1cc2c(cc1C1=NNC(=NC3CC3)SC1)OCCO2	none
CCCC12CN3CCN(CC(C3)/C1=N\NC(=O)c1ccccc1N)C2	aSyn UTR act -76.1
CCc1ccc(-c2csc(NC(=O)Oc3ccccc3)n2)cc1	aSyn UTR act -161
CCCCCN=Cc1c(C)[nH]n(-c2nc3ccccc3s2)c1=O	none
N#Cc1c(NC(=O)C2CCCO2)sc2c1CCCCCC2 (stereo not drawn)	aSyn UTR act -98
COc1ccc(OCCNC(=O)c2ccc(C)cc2)cc1	aSyn UTR act -79
Cn1c(/C=C/c2cccc(Br)c2)nc2ccccc2c1=O	aSyn UTR act -178
CC(=O)c1cccc(NC(=O)/C=C/c2ccc([N+](=O)[O-])s2)c1	aSyn UTR act -326
CC(=O)Nc1ccc(S(=O)(=O)N(Cc2cc3ccc(C)cc3[nH]c2=O)CC2CCCO2)cc1 (stereo not drawn)	none
CCCC1(C)Nc2ccccc2-c2nc3ccccc3n21 (stereo not drawn)	aSyn UTR act -96
COc1ccc(NC(=O)c2cccc(OS(=O)(=O)N(C)C)c2)cc1	aSyn UTR act -116
